Compound activity as filed in PubChem.
Hits are enriched below; roughly 2.1% of the tested compounds scored in any of these assays.
APP transl inh – inhibitors of APP translation via 5'UTR reporter, primary screen, APP 5'UTR luciferase, SH-SY5Y cells; SH-SY5Y APP 5'UTR-luciferase reporter, luminescence; inhibition, % at 2 µM; 190,000 compounds, 0.82% hits;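 active = inhibition above a set limit, derived from the sample mean plus 3 SD, cut at about 45% in these data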
IEC-6 cytotox – cytotoxicity in IEC-6 intestinal epithelial cells, primary screen, cytotoxicity control for KLF5 inhibitor project, cell-based, luminescence; 290,000 compounds, 0.78% hits; IEC-6 cytotoxicity, luminescence viability; inhibition, % at 5 µM; in the data active = inhibition above about 22%;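 also: 0% = plate median of test compound wells and 100% = cytotoxic reference compound wells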
KLF5 inhibitor – KLF5 expression inhibitors, primary screen, DLD-1 cells, luminescence; DLD-1 KLF5 promoter-luciferase reporter; inhibition, % at 5 µM; 290,000 compounds, 0.23% hits;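 active = inhibition above a per-plate limit of that plate's mean compound inhibition plus 3 SD, cut at about 60% in these data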;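 also: 0% = DMSO wells and 100% = LY294002 at 200 µM; higher means less KLF5 promoter-driven luciferase light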
aSyn 5UTR inh – MLPCN primary screen, SNCA 5' untranslated region; inhibition, % (tested at 7.5 µM); 300,000 compounds, 0.82% hits; alpha-synuclein 5'UTR reporter, inhibitor activity; in the data active = inhibition above about 60%;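 also: H4 neuroglioblastoma cells stably carrying SNCA 5'UTR luciferase fusion; 0% = DMSO wells and 100% = positive control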
BaF3 tox – parental Ba/F3 cell viability inhibition, counter-screen for JAK2V617F inhibitor project, murine pro-B, CellTiter-Glo luminescence. AID 1486, 2009. CellTiter-Glo ATP luminescence. inhibition, % at 5.6 µM. 220,000 compounds, 1.1% hits;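 active = inhibition above a per-campaign cutoff, the mean inhibition of all tested compounds plus 3 SD, cut at about 27% in these data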;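 also: 0% = DMSO wells and 100% = JAK Inhibitor I control wells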
Ba/F3 V617F tox – reduced viability of JAK2V617F-dependent Ba/F3 cells, primary screen, JAK2V617F inhibitor project, cell-based, Ba/F3 EpoR-JAK2V617F, luminescence; ATP luminescence; inhibition, % at 5.6 µM; 220,000 compounds, 1.1% hits; AID 1446, 2008;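 active = inhibition above the campaign mean plus 3 SD over all tested compounds, cut at about 24% in these data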;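 also: cytokine-independent growth of Ba/F3 cells driven by EpoR plus mutant JAK2; 0% = DMSO-treated cells and 100% = JAK inhibitor I control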
* = called active by the depositor.

For Cc1cc(C)c(S(=O)(=O)NCc2ccncc2)c(C)c1 the results were APP transl inh 12, IEC-6 cytotox 6, KLF5 inhibitor 1, aSyn 5UTR inh 18, BaF3 tox 34* and Ba/F3 V617F tox 24*.
Screening Cc1cc(NC(=S)N(CCCN2CCN(C)CC2)Cc2ccco2)ccc1Cl returned APP transl inh -16, IEC-6 cytotox -5, KLF5 inhibitor -16, aSyn 5UTR inh 13, BaF3 tox 27* and Ba/F3 V617F tox 35*.
`CCOC(=O)c1ccccc1NC(=O)COC(=O)C1CC(=O)N(CCc2ccccc2)C1` (stereo unspecified) gave aSyn 5UTR inh 18.
Screening COCCN(Cc1cc2cc(C)cc(C)c2nc1Cl)C(=O)Nc1ccccc1 returned APP transl inh -5, IEC-6 cytotox -4, KLF5 inhibitor 3, aSyn 5UTR inh -21, BaF3 tox 7 and Ba/F3 V617F tox -1.
`Cc1cccc(/C=N/NC(=O)CC(=O)NCCc2ccccc2)c1` gave aSyn 5UTR inh 11.
O=C(CC(=O)NN=C1CCCCCC1)NCc1cccnc1 was read as APP transl inh 1, IEC-6 cytotox 2, KLF5 inhibitor -7, aSyn 5UTR inh -3, BaF3 tox 6 and Ba/F3 V617F tox 0.
O=C(NCc1ccco1)c1sc(=S)n2c1[nH]c(=O)c1ccccc12 was read as APP transl inh -18, IEC-6 cytotox 1, KLF5 inhibitor -19, aSyn 5UTR inh -21, BaF3 tox 91* and Ba/F3 V617F tox 1.
O=C(Nc1nnc(-c2ccc3c(c2)CCCC3)o1)c1c(F)cccc1F was read as APP transl inh -7, IEC-6 cytotox 1, KLF5 inhibitor -8, aSyn 5UTR inh -5, BaF3 tox 61* and Ba/F3 V617F tox -3.
For CCCC(=O)Oc1ccc(C2NC(=O)c3ccccc3O2)cc1OC (stereo unspecified) the results were IEC-6 cytotox -5, KLF5 inhibitor 1 and aSyn 5UTR inh -3.
`CSCCC(NC(=O)c1ccco1)C(=O)N(C)CC(=O)Nc1c(Cl)cccc1Cl` (stereo unspecified) gave aSyn 5UTR inh -12.
COc1ccc(N2CC(O)(c3ccc(F)cc3)[N+]3=C2CCCC3)cc1 (stereo unspecified) was read as APP transl inh -16, IEC-6 cytotox 2, KLF5 inhibitor -15, aSyn 5UTR inh -3, BaF3 tox 5 and Ba/F3 V617F tox -1.
`CCCc1nnc(SCC(=O)Nc2cccc(C(F)(F)F)c2)o1` gave IEC-6 cytotox 5, KLF5 inhibitor 2 and aSyn 5UTR inh -10.
Screening CCCC12CN3CC(C)(CN(C1)C3c1ccc(OC)cc1)C2=O (stereo unspecified) returned APP transl inh -12, IEC-6 cytotox -3, KLF5 inhibitor -4, aSyn 5UTR inh -17, BaF3 tox 94* and Ba/F3 V617F tox 2.
COc1ccc(C2CC(=O)N3C(=C2C#N)SCC3(O)c2ccccc2)cc1 (stereo unspecified) was read as APP transl inh -20, IEC-6 cytotox 5, KLF5 inhibitor 1, aSyn 5UTR inh 23, BaF3 tox -1 and Ba/F3 V617F tox -5.
For COc1cc(OC)cc(C(=O)Nc2ccccc2C(=O)NCc2cccnc2)c1 the results were IEC-6 cytotox 2, KLF5 inhibitor 8 and aSyn 5UTR inh 15.
N/C(=N\OC(=O)c1cccc2ccccc12)c1ccccn1 was read as IEC-6 cytotox 12, KLF5 inhibitor -17, aSyn 5UTR inh 102*, BaF3 tox 2 and Ba/F3 V617F tox 0.
CC(=O)N1CCC(c2c[nH]c3ccccc23)CC1 was read as IEC-6 cytotox -1, KLF5 inhibitor -11, aSyn 5UTR inh 4, BaF3 tox -1 and Ba/F3 V617F tox -1.
For Cc1cc(C(C)(C)C)ccc1OCCCCN1CCCC1 the results were APP transl inh -7, IEC-6 cytotox -8, KLF5 inhibitor -1, aSyn 5UTR inh -15, BaF3 tox 7 and Ba/F3 V617F tox -2.
Screening Brc1ccc(N/N=C(/N=Nc2nn[nH]n2)c2ccccc2)cc1 returned APP transl inh 58*, IEC-6 cytotox 10, KLF5 inhibitor 43, aSyn 5UTR inh 97*, BaF3 tox 8 and Ba/F3 V617F tox 11.
CCCNC(=O)C1CC(c2ccccc2C(F)(F)F)=NO1 (stereo unspecified) was read as aSyn 5UTR inh 10.
For CCCNC(=O)c1ccc2c(=O)c(O)c(-c3ccc(C)cc3)[nH]c2c1 the results were aSyn 5UTR inh 69*.
CN1/C(=C\C(=S)NC(=O)c2cccc(Br)c2)C(C)(C)c2ccccc21 was read as APP transl inh -10, IEC-6 cytotox 1, KLF5 inhibitor 7, aSyn 5UTR inh -14, BaF3 tox 64* and Ba/F3 V617F tox 59*.
For CCOC(=O)C1=C(COC(=O)COc2ccccc2C#N)NC(=O)NC1C (stereo unspecified) the results were aSyn 5UTR inh 9.
`Cc1[nH]n(C2=NCCS2)c(=O)c1N=Nc1cccc(C(F)(F)F)c1` gave APP transl inh 53*, IEC-6 cytotox -8, KLF5 inhibitor -27, aSyn 5UTR inh 67*, BaF3 tox 7 and Ba/F3 V617F tox 0.
For COc1ccc(-n2c(-c3ccc(Br)cc3)c[n+]3c2CCc2ccccc2-3)cc1 the results were APP transl inh -2, IEC-6 cytotox 15, KLF5 inhibitor -8, aSyn 5UTR inh -91, BaF3 tox 78* and Ba/F3 V617F tox 88*.
For C=CCn1c(=O)c(C(=O)NCCN(CC)CC)c(O)c2ccccc21 the results were APP transl inh -2, IEC-6 cytotox 6, KLF5 inhibitor -17, BaF3 tox 46* and Ba/F3 V617F tox -1.
Cn1c(C(=O)N2CCN(c3ccc(F)cc3)CC2)cc2ccccc21 was read as IEC-6 cytotox 2, KLF5 inhibitor -29 and aSyn 5UTR inh 10.
Screening CCN(C(=O)CSc1nc2cc(S(=O)(=O)N(CC)CC)ccc2n1CC)C1CCS(=O)(=O)C1 (stereo unspecified) returned aSyn 5UTR inh 9.
COc1cccc(CNC(=O)CCS(=O)(=O)c2ccc3c(c2)NC(=O)CO3)c1 was read as IEC-6 cytotox 0, KLF5 inhibitor -10 and aSyn 5UTR inh 99*.
